# Results published in PubChem BioAssay (NCATS).
# Inconclusive results are not listed. Values without a mark were called inactive. Calls of active or inactive are those of the source. Calls follow the shape of the dose curve; as a rule, active = well fitted curve in the direction sought with a large enough effect; inconclusive = small, poorly fitted or top-dose-only effect, or another doubt; inactive = no such curve, though single readings can be large; an effect the other way counts as inactive or inconclusive.
# How the values were obtained:
# [1] = Primary redox qHTS assay for identification of artifact compounds. (AID 1845223)
# Method in brief: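 Redox-cycling detection via DTT (250 uM final) oxidation coupled to Amplex Red (25 uM)/HRP (250 mU/mL) in HBSS. 15 min preincubation plus 30 min after DTT, room temperature. Ex/Em 525/598 nm; 4-parameter Hill fit against DMSO and 10 uM DA3003.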
# [2] = Quantitative High-Throughput drug screen in 47 multiple myeloma cell lines against the NCATS MIPE library collection: FR4_PLB cell viability assay (AID 1918924; also: nearly all actives have a fitted effect of over 35% in size; also: potency is read from the fitted curve at half-maximal effect)
# Method in brief: (§1)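 Approved and investigational drugs from MIPE 4.0 were added by pin tool to 500 cells per well. After 48 hours at 37C, ATP-based CellTiter-Glo luminescence indicated remaining viability.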
# [3] = Quantitative High-Throughput drug screen in 47 multiple myeloma cell lines against the NCATS MIPE library collection: Delta47_JCRB cell viability assay (AID 1918925; also: nearly all actives have a fitted effect of over 45% in size; also: potency is read from the fitted curve at half-maximal effect)
# Method in brief: (§2)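 Viability readout: CellTiter-Glo luminescence following 5 min room-temperature incubation with reagent. Prior exposure: 48 h, 37C, humidified 5% CO2, 500 cells per well.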
# [4] = Quantitative High-Throughput drug screen in 47 multiple myeloma cell lines against the NCATS MIPE library collection: EJM_DSMZ cell viability assay (AID 1918926; also: nearly all actives have a fitted effect of over 30% in size; also: potency is read from the fitted curve at half-maximal effect)
# Method in brief: as §2
# [5] = Quantitative High-Throughput drug screen in 47 multiple myeloma cell lines against the NCATS MIPE library collection: AMO1_DSMZ cell viability assay (AID 1918927; also: nearly all actives have a fitted effect of over 30% in size; also: potency is read from the fitted curve at half-maximal effect)
# Method in brief: as §2
# [6] = Quantitative High-Throughput drug screen in 47 multiple myeloma cell lines against the NCATS MIPE library collection: ARD_JJKsccE7 cell viability assay (AID 1918929; also: potency is read from the fitted curve at half-maximal effect)
# Method in brief: as §2
# [7] = Quantitative High-Throughput drug screen in 47 multiple myeloma cell lines against the NCATS MIPE library collection: Karpas620_DSMZ cell viability assay (AID 1918959); also: nearly all actives have a fitted effect of over 30% in size; also: potency is read from the fitted curve at half-maximal effect
# Method in brief: as §1
# [8] = Quantitative High-Throughput drug screen in 47 multiple myeloma cell lines against the NCATS MIPE library collection: KMM1_JCRB cell viability assay (AID 1918960); also: nearly all actives have a fitted effect of over 30% in size; also: potency is read from the fitted curve at half-maximal effect
# Method in brief: (§3)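 Viability screen: myeloma cells (500/well) incubated 48 h at 37 °C, humidified 5% CO2, with pinned library compounds; CellTiter-Glo added, luminescence read; DMSO wells set 100%, medium-only wells 0%.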
# [9] = Quantitative High-Throughput drug screen in 47 multiple myeloma cell lines against the NCATS MIPE library collection: Karpas417_ECACC cell viability assay (AID 1918961); conditions: Karpas417 myeloma viability, CellTiter-Glo ATP luminescence, 48 h; viability (% of DMSO): at 45.8 µM (top of the series); also: potency is read from the fitted curve at half-maximal effect
# Method in brief: (§4)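 Inhibition of cell viability is measured here. Each line was plated at 500 cells per well, treated with MIPE 4.0 drugs, kept 48 hours at 37C, then assayed for ATP content by CellTiter-Glo luminescence.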
# [10] = Quantitative High-Throughput drug screen in 47 multiple myeloma cell lines against the NCATS MIPE library collection: KHM11_PLB cell viability assay (AID 1918962); also: nearly all actives have a fitted effect of over 35% in size; also: potency is read from the fitted curve at half-maximal effect
# Method in brief: as §1
# [11] = Quantitative High-Throughput drug screen in 47 multiple myeloma cell lines against the NCATS MIPE library collection: JIM3_ECACC cell viability assay (AID 1918963; also: nearly all actives have a fitted effect of over 35% in size; also: potency is read from the fitted curve at half-maximal effect)
# Method in brief: as §1
# [12] = Quantitative High-Throughput drug screen in 47 multiple myeloma cell lines against the NCATS MIPE library collection: JIM1_ECACC cell viability assay (AID 1918964; also: potency is read from the fitted curve at half-maximal effect)
# Method in brief: as §2
# [13] = Quantitative High-Throughput drug screen in 47 multiple myeloma cell lines against the NCATS MIPE library collection: INA6_PLB cell viability assay (AID 1918965; also: nearly all actives have a fitted effect of over 55% in size; also: potency is read from the fitted curve at half-maximal effect)
# Method in brief: as §4
# [14] = Quantitative High-Throughput drug screen in 47 multiple myeloma cell lines against the NCATS MIPE library collection: H1112_PLB cell viability assay (AID 1918967; also: nearly all actives have a fitted effect of over 30% in size; also: potency is read from the fitted curve at half-maximal effect)
# Method in brief: as §2
# [15] = Quantitative High-Throughput drug screen in 47 multiple myeloma cell lines against the NCATS MIPE library collection: Karpas25_ECACC cell viability assay (AID 1918968; also: nearly all actives have a fitted effect of over 35% in size; also: potency is read from the fitted curve at half-maximal effect)
# Method in brief: as §2
# [16] = Quantitative High-Throughput drug screen in 47 multiple myeloma cell lines against the NCATS MIPE library collection: KMS27_JCRB cell viability assay (AID 1918970); also: nearly all actives have a fitted effect of over 30% in size; also: potency is read from the fitted curve at half-maximal effect
# Method in brief: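 ATP-based viability (CellTiter-Glo luminescence) is measured in cells treated 48 h with approved and investigational drugs at 37 °C. Controls are DMSO-only wells for full viability and media-only wells for none.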
# [17] = Quantitative High-Throughput drug screen in 47 multiple myeloma cell lines against the NCATS MIPE library collection: KMS12BM_JCRB cell viability assay (AID 1918971)
# Method in brief: as §2
# [18] = Quantitative High-Throughput drug screen in 47 multiple myeloma cell lines against the NCATS MIPE library collection: KMS12PE_JCRB cell viability assay (AID 1918972); also: nearly all actives have a fitted effect of over 30% in size; also: potency is read from the fitted curve at half-maximal effect
# Method in brief: as §4
# [19] = Quantitative High-Throughput drug screen in 47 multiple myeloma cell lines against the NCATS MIPE library collection: ARP1_JJKsccF8 cell viability assay (AID 1918928; also: nearly all actives have a fitted effect of over 40% in size; also: potency is read from the fitted curve at half-maximal effect)
# Method in brief: as §3
# [20] = Quantitative High-Throughput drug screen in 47 multiple myeloma cell lines against the NCATS MIPE library collection: JJN3_DSMZ cell viability assay (AID 1918966; also: nearly all actives have a fitted effect of over 50% in size; also: potency is read from the fitted curve at half-maximal effect)
# Method in brief: as §2
Compound,Potency [1],Potency [2],Potency [3],Potency [4],Potency [5],Potency [6],Potency [7],Potency [8],Potency [9],Potency [10],Potency [11],Potency [12],Potency [13],Potency [14],Potency [15],Potency [16],Potency [17],Potency [18],Potency [19],Potency [20]
NC(=O)Nc1cc(-c2cccc(F)c2)sc1C(=O)N[C@H]1CCCNC1,inactive,0.0833 µM (active),105 nM (active),296 nM (active),662 nM (active),526 nM (active),3.72 µM (active),187 nM (active),83.3 nM (active),74.3 nM (active),469 nM (active),105 nM (active),59 nM (active),1.48 µM (active),590 nM (active),590 nM (active),0.662 µM (active),469 nM (active),,
COc1ccc(F)c(F)c1C(=O)c1cnc(NC2CCN(S(C)(=O)=O)CC2)nc1N,inactive,2.35 µM (active),1180 nM (active),2350 nM (active),,1180 nM (active),2.64 µM (active),1870 nM (active),743 nM (active),1870 nM (active),1870 nM (active),1180 nM (active),1320 nM (active),1.87 µM (active),1180 nM (active),1320 nM (active),1.18 µM (active),1870 nM (active),2350 nM (active),
CCOc1ccccc1OCCNC(C)Cc1ccc(OC)c(S(N)(=O)=O)c1 (stereo not drawn),inactive,inactive,inactive,inactive,,inactive,inactive,inactive,,,inactive,inactive,,inactive,,inactive,,inactive,inactive,inactive
CCCn1c(=O)c2[nH]c(-c3cnn(Cc4cccc(C(F)(F)F)c4)c3)nc2n(CC)c1=O,inactive,5.9 µM (active),inactive,14800 nM (active),inactive,,inactive,1660 nM (active),,inactive,inactive,,,inactive,inactive,,,,,5.9 µM (active)
O=C1CCC[C@@H]2[C@H]3CCC[N+]4([O-])CCC[C@@H](CN12)[C@@H]34 (stereo partly drawn),inactive,inactive,inactive,inactive,inactive,inactive,inactive,,,,inactive,,inactive,,inactive,,,,,
Cc1cn(-c2cc(NC(=O)c3ccc(C)c(Nc4nccc(-c5cccnc5)n4)c3)cc(C(F)(F)F)c2)cn1,inactive,20.9 µM (active),inactive,18700 nM (active),inactive,,inactive,264 nM (active),,,inactive,,,inactive,,,20.9 µM (active),inactive,,18.7 µM (active)
Nc1ccccc1NC(=O)c1ccc(CNc2nccc(-c3cccnc3)n2)cc1,inactive,0.935 µM (active),166 nM (active),3320 nM (active),,935 nM (active),1.66 µM (active),1050 nM (active),469 nM (active),2640 nM (active),2640 nM (active),1320 nM (active),296 nM (active),2.64 µM (active),833 nM (active),2640 nM (active),1.32 µM (active),469 nM (active),662 nM (active),
COc1cccc2nc(-c3cccs3)nc(NN3C(=O)C=C(C)C3=O)c12,inactive,1.87 µM (active),74.3 nM (active),296 nM (active),,1660 nM (active),0.743 µM (active),118 nM (active),52.6 nM (active),52.6 nM (active),148 nM (active),105 nM (active),,1.18 µM (active),26.4 nM (active),235 nM (active),0.105 µM (active),118 nM (active),41.8 nM (active),1.18 µM (active)
O=C(c1cncc(Br)c1)N1CCC(N2CCCC2)CC1,inactive,inactive,inactive,inactive,inactive,inactive,inactive,inactive,,,inactive,,,inactive,,,,inactive,,
CNC(=O)c1ccc(N2C(=S)N(c3cnc(C#N)c(C(F)(F)F)c3)C(=O)C23CCC3)cc1F,inactive,14.8 µM (active),743 nM (active),166 nM (active),332 nM (active),2090 nM (active),2.35 µM (active),2090 nM (active),1050 nM (active),2090 nM (active),2960 nM (active),1870 nM (active),2090 nM (active),0.833 µM (active),743 nM (active),4690 nM (active),13.2 µM (active),2960 nM (active),,3.32 µM (active)
O=C(Nc1ncc(-c2cc(C(F)F)nn2-c2c(Cl)cccc2Cl)s1)C1CC1,inactive,0.235 µM (active),332 nM (active),209 nM (active),235 nM (active),296 nM (active),,264 nM (active),,935 nM (active),264 nM (active),166 nM (active),296 nM (active),0.469 µM (active),662 nM (active),83.3 nM (active),1.05 µM (active),372 nM (active),418 nM (active),1.32 µM (active)
